The source made the active and inactive calls. How the source made its calls: active means hit-call score of the fitted dose curve at least 0.9, where 1 is the maximum; inactive means score below 0.9.
How the values were obtained:
Conditions in all cases: mRNA level, 48 h; actives raise or lower the signal
[1] = read-out: Glutamate-cysteine ligase catalytic (GCLC), GCLC (gene 2729); assay: LTEA_HepaRG_GCLC: Life Technologies and Expression Analysis (LTEA) Assay for Glutamate-cysteine ligase catalytic (GCLC) using HepaRG (AID 2283498)
How it was run: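 HepaRG, 48 h exposure, 8-pt half-log series from 100 uM, 0.5% DMSO vehicle; TaqMan qRT-PCR for GCLC mRNA, housekeeping-normalized; bidirectional curve fit vs DMSO baseline.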

[2] = read-out: growth arrest and DNA damage 45 (GADD45G), GADD45G (gene 10912); assay: LTEA_HepaRG_GADD45G: Life Technologies and Expression Analysis (LTEA) Assay for growth arrest and DNA damage 45 (GADD45G) using HepaRG (AID 2283499)
How it was run: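 Human hepatic HepaRG line treated 48 h with chemicals (eight concentrations, half-log steps from 100 uM); transcript induction or repression of GADD45G scored by qRT-PCR versus DMSO vehicle.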

[3] = read-out: Glutamate-cysteine ligase regulatory (GCLM), GCLM (gene 2730); assay: LTEA_HepaRG_GCLM: Life Technologies and Expression Analysis (LTEA) Assay for Glutamate-cysteine ligase regulatory (GCLM) using HepaRG (AID 2283500)
How it was run: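 In this multiplexed HepaRG gene-expression assay, GCLM mRNA change after 48 h treatment (8 concentrations, max 100 uM) was scored against DMSO by bidirectional curve fitting.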

[4] = read-out: Glutathione S-transferase M3 (GSTM3), GSTM3 (gene 2947); assay: LTEA_HepaRG_GSTM3: Life Technologies and Expression Analysis (LTEA) Assay for Glutathione S-transferase M3 (GSTM3) using HepaRG (AID 2283501)
How it was run: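 Changes in GSTM3 expression, an oxidative-stress marker, were scored by bidirectional curve fitting against 0.5% DMSO vehicle. Human HepaRG cultures received chemicals for 48 h in duplicate, highest concentration 100 uM with half-log dilutions.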

[5] = read-out: Heat shock 70 kDa protein 1 (HSPA1A), gene 3303; assay: LTEA_HepaRG_HSPA1A: Life Technologies and Expression Analysis (LTEA) Assay for Heat shock 70 kDa protein 1 (HSPA1A) using HepaRG (AID 2283502)
How it was run: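 An oxidative-stress marker readout: HepaRG cells treated 48 h in duplicate with an eight-point series (highest 100 uM) had HSPA1A mRNA quantified by TaqMan qRT-PCR. Activity was fitted in both directions using 0.5% DMSO as baseline.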

[6] = read-out: Hypoxia-inducible factor 1-alpha (Homo sapiens) (UniProt Q16665); assay: LTEA_HepaRG_HIF1A: Life Technologies and Expression Analysis (LTEA) Assay for Hypoxia-inducible factor 1 (HIF1A) Trancription factor using HepaRG (AID 2283503);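 further: HIF1A transcript by TaqMan qRT-PCR normalized to ACTB GAPDH and POLR2A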
How it was run: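 Gain- or loss-of-signal HIF1A mRNA changes are fitted against a DMSO baseline. HepaRG cultures receive eight concentrations, highest 100 uM, for 48 h in serum-free induction medium with 0.5% DMSO.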

[7] = read-out: 3-Hydroxy-3-Methylglutaryl-CoA Synthase 2 (HMGCS2), HMGCS2 (gene 3158); assay: LTEA_HepaRG_HMGCS2: Life Technologies and Expression Analysis (LTEA) Assay for 3-Hydroxy-3-Methylglutaryl-CoA Synthase 2 (HMGCS2) using HepaRG (AID 2283504)
How it was run: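 Expression of HMGCS2 in human HepaRG liver cells is measured by qRT-PCR 48 h after dosing (highest 100 uM, half-log series, 0.5% DMSO). Values come from bidirectional concentration-response fitting with DMSO as baseline.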

HGF (gene 3082) = assay: LTEA_HepaRG_HGF: Life Technologies and Expression Analysis (LTEA) Assay for Hepatocyte Growth Facto (HGF) using HepaRG (AID 2283505)
How it was run: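 Gain or loss of HGF mRNA in human HepaRG liver cells after 48 h chemical exposure; eight concentrations up to 100 uM with 0.5% DMSO vehicle, quantified by TaqMan qRT-PCR.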

[8] = read-out: Insulin Like Growth Factor 1 (IGF1), IGF1 (gene 3479); assay: LTEA_HepaRG_IGF1: Life Technologies and Expression Analysis (LTEA) Assay for Insulin Like Growth Factor 1 (IGF1) using HepaRG (AID 2283506)
How it was run: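 Endpoint: IGF1 mRNA change by qRT-PCR, housekeeping-normalized, fitted bidirectionally relative to 0.5% DMSO vehicle. Human HepaRG cells were treated 48 h in serum-free induction medium, eight half-log concentrations topping at 100 uM.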

[9] = read-out: Intercellular Adhesion Molecule 1 (ICAM1), ICAM1 (gene 3383); assay: LTEA_HepaRG_ICAM1: Life Technologies and Expression Analysis (LTEA) Assay for Intercellular Adhesion Molecule 1 (ICAM1) using HepaRG (AID 2283507)
How it was run: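 Gain or loss of transcript in HepaRG hepatic cells is quantified by qRT-PCR after 48 h chemical exposure (up to 100 uM, half-log steps), with DMSO as baseline.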

[10] = read-out: Interleukin 6 (IL6), IL6 (gene 3569); assay: LTEA_HepaRG_IL6: Life Technologies and Expression Analysis (LTEA) Assay for Interleukin 6 (IL6) using HepaRG (AID 2283509)
How it was run: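 qRT-PCR read-out of IL6 transcript, normalized to three housekeeping genes, after 48 h chemical exposure of HepaRG cells; 8-point half-log series, top 100 uM, 0.5% DMSO vehicle. Bidirectional curve fitting against DMSO baseline.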

[11] = read-out: Interleukin 6 Receptor (IL6R), IL6R (gene 3570); assay: LTEA_HepaRG_IL6R: Life Technologies and Expression Analysis (LTEA) Assay for Interleukin 6 Receptor (IL6R) using HepaRG (AID 2283510);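 on AC50: differentiated human HepaRG liver cells in serum-free induction medium; TaqMan qRT-PCR signal normalized to ACTB GAPDH and POLR2A housekeeping genes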
How it was run: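 In this HepaRG screen, test chemicals act on cells for 48 h at up to 100 uM (eight half-log points, duplicate wells). IL6R expression is quantified by qRT-PCR after normalization to ACTB, GAPDH and POLR2A, with DMSO as baseline.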

[12] = read-out: Potassium channel subfamily K member 1 (KCNK1), KCNK1 (gene 3775); assay: LTEA_HepaRG_KCNK1: Life Technologies and Expression Analysis (LTEA) Assay for Potassium channel subfamily K member 1 (KCNK1) using HepaRG (AID 2283511)
How it was run: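 HepaRG, 48 h exposure, 8-pt half-log series top 100 uM, 0.5% DMSO vehicle, duplicates. Readout: KCNK1 transcript by qRT-PCR (Fluidigm array), housekeeping-normalized; bidirectional curve fit relative to DMSO baseline.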

[13] = read-out: Keratin 19 (KRT19), KRT19 (gene 3880); assay: LTEA_HepaRG_KRT19: Life Technologies and Expression Analysis (LTEA) Assay for Keratin 19 (KRT19) using HepaRG (AID 2283512)
How it was run: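 Gene-expression endpoint in the human liver line HepaRG after 48 h exposure to up to 100 uM test chemical with 0.5% DMSO vehicle; KRT19 mRNA by qRT-PCR, analyzed bidirectionally versus DMSO.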

[14] = read-out: JUN Transcription Factor, JUN (gene 3725); assay: LTEA_HepaRG_JUN: Life Technologies and Expression Analysis (LTEA) Assay for JUN Transcription Factor using HepaRG (AID 2283513)
How it was run: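 Gene-expression endpoint: JUN mRNA (qRT-PCR, normalized to three reference genes) in HepaRG cultures treated 48 h with chemicals, duplicate wells, 100 uM maximum with half-log dilutions; bidirectional fitting relative to 0.5% DMSO.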

[15] = read-out: Lipase C (LIPC), LIPC (gene 3990); assay: LTEA_HepaRG_LIPC: Life Technologies and Expression Analysis (LTEA) Assay for Lipase C (LIPC) using HepaRG (AID 2283514)
How it was run: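 HepaRG, 48 h exposure, 8-pt half-log series from 100 uM in 0.5% DMSO, duplicates. Readout: LIPC mRNA by Fluidigm qRT-PCR, housekeeping-normalized (ACTB/GAPDH/POLR2A). Gain or loss fitted bidirectionally against DMSO baseline.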

[16] = read-out: Lipoprotein lipase (LPL), LPL (gene 4023); assay: LTEA_HepaRG_LPL: Life Technologies and Expression Analysis (LTEA) Assay for Lipoprotein lipase (LPL) using HepaRG (AID 2283515)
How it was run: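 HepaRG, 48 h exposure, 8-pt half-log dilutions from 100 uM, 0.5% DMSO vehicle, duplicates; qRT-PCR (Fluidigm array) of LPL mRNA vs housekeeping genes; bidirectional curve fit relative to DMSO baseline.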

[17] = read-out: MicroRNA 122 (MIR122), gene 406906; assay: LTEA_HepaRG_MIR122: Life Technologies and Expression Analysis (LTEA) Assay for MicroRNA 122 (MIR122) using HepaRG (AID 2283516); further: the transcript read is the microRNA miR-122
How it was run: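 Changes in transcript abundance, up or down relative to 0.5% DMSO vehicle, were scored after 48 h chemical treatment of HepaRG cells (maximum 100 uM). Quantification used TaqMan qRT-PCR normalized to housekeeping genes.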

[18] = read-out: matrix metalloproteinase-10 (MMP10), MMP10 (gene 4319); assay: LTEA_HepaRG_MMP10: Life Technologies and Expression Analysis (LTEA) Assay for matrix metalloproteinase-10 (MMP10) using HepaRG (AID 2283517)
How it was run: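 Transcript levels come from Fluidigm qRT-PCR normalized to three housekeeping genes, with curves fitted bidirectionally against 0.5% DMSO. Human HepaRG cells were dosed for 48 hours at concentrations up to 100 uM.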

[19] = read-out: Insulin-like growth factor-binding protein 1 (IGFBP1), IGFBP1 (gene 3484); assay: LTEA_HepaRG_IGFBP1: Life Technologies and Expression Analysis (LTEA) Assay for Insulin-like growth factor-binding protein 1 (IGFBP1) using HepaRG (AID 2283508)
How it was run: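 mRNA induction or loss was quantified by qRT-PCR after 48 h chemical exposure of human HepaRG cells, with 0.5% DMSO as vehicle and baseline. Concentration-response over eight points up to 100 uM.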

Measured: AC50

Sequence of Hypoxia-inducible factor 1-alpha (Homo sapiens) (Q16665 whole entry, looked up): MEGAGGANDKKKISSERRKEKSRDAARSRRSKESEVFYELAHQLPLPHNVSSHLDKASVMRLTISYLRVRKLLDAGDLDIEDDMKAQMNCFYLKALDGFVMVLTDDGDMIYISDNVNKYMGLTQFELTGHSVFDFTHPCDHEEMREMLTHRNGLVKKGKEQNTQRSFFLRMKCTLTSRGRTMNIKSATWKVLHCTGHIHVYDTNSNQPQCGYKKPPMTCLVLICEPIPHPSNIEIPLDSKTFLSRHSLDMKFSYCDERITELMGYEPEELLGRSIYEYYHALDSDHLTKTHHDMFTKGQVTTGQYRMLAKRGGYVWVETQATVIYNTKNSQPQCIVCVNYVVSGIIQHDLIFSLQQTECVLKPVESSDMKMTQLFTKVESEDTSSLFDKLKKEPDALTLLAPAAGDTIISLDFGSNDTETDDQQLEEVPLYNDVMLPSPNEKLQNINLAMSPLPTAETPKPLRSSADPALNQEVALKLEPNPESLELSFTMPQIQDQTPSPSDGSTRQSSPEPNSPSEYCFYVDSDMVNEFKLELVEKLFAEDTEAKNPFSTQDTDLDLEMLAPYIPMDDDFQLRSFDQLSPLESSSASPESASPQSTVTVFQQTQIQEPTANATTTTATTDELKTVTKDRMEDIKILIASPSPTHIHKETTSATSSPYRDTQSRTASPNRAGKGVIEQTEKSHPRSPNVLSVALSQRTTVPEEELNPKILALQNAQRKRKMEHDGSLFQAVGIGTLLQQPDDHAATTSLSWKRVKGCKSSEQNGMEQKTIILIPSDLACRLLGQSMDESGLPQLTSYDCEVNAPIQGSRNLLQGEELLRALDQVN

COC(=O)c1ccccc1C(=O)O
not listed: [19]
inactive: all other assays above

CCCCOC(=O)[C@@H](C)Oc1ccc(Oc2ccc(C(F)(F)F)cn2)cc1
inactive: all assays above

O=C(c1ccccc1)C1CCCCC1
inactive: all assays above

CCCCCOC(=O)COc1cc(N2C(=O)C3=C(CCCC3)C2=O)c(F)cc1Cl
not listed: [1]
inactive: all other assays above

C#C[C@]1(O)CC[C@H]2[C@@H]3CCC4=CC(=O)CC[C@@H]4[C@H]3CC[C@@]21CC
active: [10] 0.0379 µM
not listed: [1] | [12]
inactive: all other assays above

O=C(Nc1ccc([N+](=O)[O-])cc1Cl)c1cc(Cl)ccc1O
active: [4] 25 µM | [7] 2.59 µM | HGF (gene 3082) 2.98 µM | [8] 3.59 µM | [9] 6.3 µM | [19] 2.13 µM | [10] 3.29 µM | [11] 2.13 µM | [12] 4.02 µM | [13] 1.48 µM | [14] 2.42 µM | [15] 4.31 µM | [18] 3.43 µM
inactive: [2] | [3] | [5] | [16] | [17]

CCCCCCC(C)OC(=O)COc1nc(F)c(Cl)c(N)c1Cl (stereo unspecified)
not listed: [1]
inactive: all other assays above

CCCCOCCOCCOCc1cc2c(cc1CCC)OCO2
active: [2] 4.83 µM | [5] 7.35 µM | [8] 21.3 µM
not listed: [1]
inactive: all other assays above

CCC(C)OC(=O)N1CCCCC1CCO (stereo unspecified)
not listed: [1]
inactive: all other assays above

CCN(CC)C(=O)c1cccc(C)c1
active: [8] 13.1 µM
not listed: [1] | [3]
inactive: all other assays above

CCCOC(=O)NCCCN(C)C
not listed: [1] | HGF (gene 3082)
inactive: all other assays above

Cc1nn(C)c(Oc2ccccc2)c1C=NOCc1ccc(C(=O)OC(C)(C)C)cc1
inactive: [6] | [14]
active: [2] 3.1 µM | [3] 17.6 µM | [4] 3 µM | [5] 1.57 µM | [7] 12.4 µM | HGF (gene 3082) 86.6 µM | [8] 3.22 µM | [9] 16.8 µM | [19] 9.63 µM | [10] 5.23 µM | [11] 1.28 µM | [12] 12.9 µM | [13] 2.05 µM | [15] 24.2 µM | [16] 11.2 µM | [17] 30.3 µM | [18] 50 µM

— PubChem BioAssay (EPA / NIEHS)
